Screening results from PubChem.
A selection: hits, their analogues and other compounds. The true share with any hit is near 2.8%.
POLI inh: qHTS for Inhibitors of Polymerase Iota | DNA polymerase iota (Homo sapiens), Q9UNA4 | Pol iota fluorescent replication assay, 10 min | Potency, µM (titrated, usually from 115 µM), for inactives: top-dose activity, negative = inhibition, usual class: inhibitors | 390,000 compounds, 1% hits | AID 588590, 2011; further: potency means the concentration at half of the fitted maximal effect
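Fluorescent replication assay read twice, at 0 min and 10 min after adding 50 nM (final) substrate. Enzyme (10 nM) and compounds were first incubated 15 min at room temperature; enzyme-free buffer wells were negative controls.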
PI5P4K alpha inh: qHTS for Inhibitors of phosphatidylinositol 5-phosphate 4-kinase (PI5P4K); AID 652105, 2013; Phosphatidylinositol 5-phosphate 4-kinase type-2 alpha (Homo sapiens), P48426; PI5P4Kalpha enzyme, ADP-Glo luminescence, 60 min; stronger effect = lower value; max response, %; 330,000 compounds, 1.2% hits; active means max response of -50% or lower; inconclusive means between -30% and -50%; inactive means -30% or higher; further: value at the top dose of about 77 µM; on the % scale 0 is the no-effect control and ±100 the full control effect
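Quantitative HTS of the MLSMR library against PI5P4Kalpha with substrate. ATP added last at 5 microM final; room temperature, 60 minutes. Remaining ATP depleted, ADP converted and read as luminescence.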
POLK inh: qHTS for Inhibitors of Polymerase Kappa. purified Pol kappa, fluorescent DNA synthesis assay, 10 min. Potency, µM (series often up to 107 µM), for inactives: top-dose activity, negative = inhibition, hits mostly inhibitors. 400,000 compounds, 0.53% hits. AID 588579, 2011; further: potency means the concentration at half of the fitted maximal effect; on the % scale 0 is the no-effect control and ±100 the full control effect
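Enzyme at 10 nM met test compounds for 15 min at room temperature. Substrate addition (50 nM final) began the reaction, which was monitored by fluorescence at 0 and 10 min.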
POLH inh: qHTS for Inhibitors of Polymerase Eta; DNA polymerase eta (Homo sapiens), Q9Y253; recombinant Pol eta, fluorescent DNA replication assay; Potency, µM (series often up to 114 µM), for inactives: at the top dose activity change, negative = inhibition, most hits filed as inhibitors; 390,000 compounds, 1.2% hits; further: potency means the concentration at half of the fitted maximal effect; on the % scale 0 is the no-effect control and ±100 the full control effect
Target sequence (Q9Y253 whole entry, looked up): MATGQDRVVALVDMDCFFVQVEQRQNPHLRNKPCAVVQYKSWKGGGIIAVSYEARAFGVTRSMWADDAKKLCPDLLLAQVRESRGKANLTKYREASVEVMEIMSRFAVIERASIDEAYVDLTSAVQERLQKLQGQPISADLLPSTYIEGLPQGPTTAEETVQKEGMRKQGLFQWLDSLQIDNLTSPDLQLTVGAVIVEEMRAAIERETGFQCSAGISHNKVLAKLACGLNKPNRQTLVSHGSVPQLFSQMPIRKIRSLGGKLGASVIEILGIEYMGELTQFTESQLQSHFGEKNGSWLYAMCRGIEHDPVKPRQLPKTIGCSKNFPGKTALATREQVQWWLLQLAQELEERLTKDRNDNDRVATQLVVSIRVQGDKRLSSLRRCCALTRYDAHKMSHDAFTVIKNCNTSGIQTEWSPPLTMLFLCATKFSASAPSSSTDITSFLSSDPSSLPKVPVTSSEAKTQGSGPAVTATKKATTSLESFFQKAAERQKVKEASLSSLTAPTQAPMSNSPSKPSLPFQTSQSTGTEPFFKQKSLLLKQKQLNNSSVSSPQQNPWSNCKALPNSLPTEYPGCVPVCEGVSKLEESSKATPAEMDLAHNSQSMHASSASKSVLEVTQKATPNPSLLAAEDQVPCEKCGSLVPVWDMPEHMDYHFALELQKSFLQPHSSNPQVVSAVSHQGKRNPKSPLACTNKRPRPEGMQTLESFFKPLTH
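Pol eta (10 nM) was preincubated with compounds for 15 min at room temperature, after which fluorescent replication substrate (50 nM final) was added to start the reaction. Fluorescence was read kinetically at 0 and 10 min.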
WRN helicase inh: qHTS for Inhibitors of WRN Helicase | 360,000 compounds, 0.46% hits | WRN helicase unwinding, fluorescent forked duplex, kinetic | Potency, µM (highest dose often 114 µM), for the others: at the highest dose activity change, negative = inhibition, hits mostly inhibitors | Bifunctional 3'-5' exonuclease/ATP-dependent helicase WRN (Homo sapiens), Q14191; further: potency means the concentration at half of the fitted maximal effect; on the % scale 0 is the no-effect control and ±100 the full control effect; nearly all actives have a fitted effect of over 55% in size
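Fluorescence dequenching readout, ex 525 nm/em 598 nm, kinetic mode: forked duplex DNA (100 nM final) with adjacent fluorophore and quencher unwound by WRN (20 nM final) with 2 mM ATP. Compound preincubation 15 min, room temperature.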
Pol beta inh: qHTS Assay for Inhibitors of DNA Polymerase Beta. 340,000 compounds, 1.3% hits. Potency, µM (series often up to 114 µM), without a hit: top-dose activity change, negative = inhibition, most hits filed as inhibitors. P06746. Pol beta primer extension/strand displacement, fluorescence kinetic; further: potency means the concentration at half of the fitted maximal effect; on the % scale 0 is the no-effect control and ±100 the full control effect
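Values derive from four-parameter Hill fits of normalized kinetic data: reads at 0 and 10 min following addition of 50 nM substrate to 10 nM Pol beta preincubated 15 min with compound.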
An asterisk follows results filed as active; ? = inconclusive; nt = not tested or not shown; [ ] = remark or other dose. Unless noted, the call rests on the fitted dose curve; in most records, active means well fitted curve in the direction sought with a large enough effect; inconclusive means small, poorly fitted or top-dose-only effect, or another doubt; inactive means no such curve, though single readings can be large; an effect the other way counts as inactive or inconclusive.

SMILES | POLI inh | PI5P4K alpha inh | POLK inh | POLH inh | WRN helicase inh | Pol beta inh
COc1ccc(O)c(/C=C2/SC(=S)N(Cc3ccccc3)C2=O)c1 | -16% | -9 | -9% | -23% | -12% | -10%
Cc1ccc(NC(=O)CC2Sc3ccccc3NC2=O)c(Br)c1 (stereo unspecified) | -8% | nt | -3% | -4% | nt | 2%
N#C/C(=C\c1cccc(O)c1)C(=O)Nc1ccc2c(c1)OCCO2 | 79µM* | -11 | 0% | -5% | ? | -6%
Cc1ccc(OCC(=O)Nc2ccc(NC(=O)c3ccco3)cc2)c(C)c1 | ? | -9 | -6% | ? | -5% | 28µM*
CCOC(=O)c1c(N2C(=O)Nc3cc(Cl)c(Cl)cc3N2O)sc2c1CCCCC2 | -10% | ? | -26% | ? | ? | 50µM*
NC(=O)c1ccc(NC(=O)COC(=O)c2ccccc2SCC(=O)N2CCCC2)cc1 | nt | -1 | nt | -4% | -4% | nt
CC(C)n1c(SCC(=O)Nc2nncs2)nnc1-c1ccco1 | 16µM* | -74* | 79µM* | 7.9µM* | ? | 20µM*
CCn1c(Cl)c(C=O)s/c1=N\S(=O)(=O)c1ccccc1 | ? | -11 | -14% | -13% | 40µM* | ?
Cc1cc(-c2sccc2Br)nc(-n2cccc2)n1 | ? | 20 | 79µM* | -15% | -11% | -20%
Cc1cccc(NC(=O)CSc2ccc(-c3ccco3)nn2)c1C | 13µM* | -2 | ? | 5% | ? | ?
COc1cc(Nc2nc(SCC(=O)c3ccc(Br)cc3)nc3ccccc23)cc(OC)c1 | 79µM* | nt | 1%[60.1 µM] | ? | nt | ?
COc1[nH]c(/N=C/c2ccco2)c(C#N)c1C#N | 71µM* | nt | -5% | nt | nt | nt
Cc1c(C=Nc2ccc(S(=O)(=O)CCO)cc2)c(O)[nH]c(=O)c1C#N | 40% | -78* | -4% | -9% | -3% | nt
Cc1ccc(/C=C/C(=O)NCC2COc3ccccc3O2)o1 (stereo unspecified) | 35% | -70* | -8% | -14% | -33%[57.1 µM] | 80%
CCCN1CCCc2cc(CN)ccc21 | 3.2µM* | nt | 0% | 89µM* | -2% | 10%
Cn1cccc1Cc1nnc(SCC(=O)NCc2ccco2)n1CCc1ccccc1 | 22µM* | nt | ? | -29% | ? | ?
CC(C)(C)n1ncc2c(=O)n(Cc3ccc(C#N)c(F)c3)cnc21 | 10% | nt | 6% | nt | nt | nt
CCCCS(=O)(=O)c1nc(-c2ccc(Br)cc2)cc(-c2ccccc2)c1C#N | 13% | nt | 5% | -18% | nt | 0%
CC1(C)SC2c3ccccc3C(=O)N2[C@@H]1C(=O)O (stereo partly specified) | 5% | -12 | -5% | -9% | 6% | 30%
CN1CCc2c(cc(O)c(O)c2Cl)C(c2cccc(Cl)c2)C1 (stereo unspecified) | ? | nt | nt | -2%[57.1 µM] | nt | 2%[57.1 µM]
Cc1cccc(-c2nc(SCCCOc3cc(C)c(Cl)c(C)c3)n3[nH]c(=O)cc3n2)c1 | -11% | nt | -2% | 1% | nt | 8%
Cc1cc(NC(=O)CS(=O)CC(=O)Nc2c(C)cccc2C)ccc1-n1cnnn1 (stereo unspecified) | -1% | -1 | 0% | -8% | 7% | 49%
Cc1ccc(C)n1-c1cccc(C(=O)Nc2ccccc2)c1 | 14% | -9 | 11% | -9% | -3% | 2%
O=C(COC(=O)CCc1ccc(S(=O)(=O)N2CCOCC2)cc1)NCc1ccc(Cl)cc1 | -12% | 4 | 4% | -28% | 0% | 0%
CCC(C)[C@H]1CNCCN1CC1(c2ccccc2)CC1 (stereo partly specified) | ? | -3 | -5% | -6% | 14% | nt
SMILES | POLI inh | PI5P4K alpha inh | POLK inh | POLH inh | WRN helicase inh | Pol beta inh
Cc1csc(NC(=O)CSCC(=O)O)c1-c1nc2ccccc2s1 | ? | 0 | 1% | 89µM* | -17%[11.6 µM] | -23%
Nc1ccc(OC(=O)Nc2ccc(O)cc2)cc1 | 20µM* | -9 | -8% | -13% | -14% | 32%
CC(C)Cc1cc(C(=O)NCc2ccc(Cl)cc2)no1 | 20% | nt | 4% | -19% | nt | -1%
O=C(OCc1cc(=O)n2nc(-c3cccs3)sc2n1)c1ccc(Cl)cc1 | ? | nt | -34% | ? | nt | 32µM*
ClCc1cc2ccccc2nc1Cl | 47% | 1 | -7% | -1% | 1% | 14%
O=C(COC(=O)/C=C/c1ccco1)NC1CCCCC1 | -7% | -20 | -25% | 3% | 3% | nt
CC(=O)Nc1nonc1-c1nnc(SCC(=O)Nc2cccc(C)c2C)n1-c1ccccc1 | 23% | nt | -1% | -19% | nt | 1%
O=C(COC(=O)c1c2c(nc3ccccc13)/C(=C/c1cccc([N+](=O)[O-])c1)CCC2)NC1CCS(=O)(=O)C1 (stereo unspecified) | 5% | 24 | -20% | -11% | -32% | 2%
CN=CC1=C(O)c2ccccc2C1=O | -12% | nt | 1% | -8% | 0% | 30%
Cc1c(CC(=O)N2CCN(C(=O)C3COc4ccccc4O3)CC2)c(=O)oc2cc(O)c(Cl)cc12 (stereo unspecified) | 22% | -51* | -16% | ? | -10% | -11%
CC1CCN(C(=O)COC(=O)C23CC4CC(CC(O)(C4)C2)C3)CC1 | -17% | 1 | 6% | 1% | 1% | nt
Cc1cc(C(=O)COC(=O)Cc2ccc(Cl)cc2)c(C)n1C | 35µM* | -17 | ? | ? | -23% | nt
Cc1cccnc1NC(=O)c1cccc(NC(=O)CC2SC(N3CCCCC3)=NC2=O)c1 (stereo unspecified) | 8% | -3 | -5% | -17% | 13% | nt
O=C(Nc1ccc(F)cc1Cl)C1CCN(C(=O)Nc2ccccc2)CC1 | 30% | 6 | -4% | -20% | -1% | 8%
COc1ccc2ccccc2c1/C=N/Nc1cccc(C(=O)O)c1 | 78% | -11 | -32% | 7% | -32% | -21%
C=CCN=C1S/C(=C/c2cccc([N+](=O)[O-])c2)C(=O)N1CC=C | 6% | 1 | -13% | -11% | -1% | 0%
CCOc1ccccc1-c1nc(SCC(=O)c2ccc(OC)c(Br)c2)n[nH]1 | -2% | nt | -5% | -15% | nt | -16%
O=C(CSc1ncnc2nc[nH]c12)c1ccc(Cl)cc1 | ? | -55* | -27% | -5% | 2% | 15%
O=C(/C=C/c1ccc2c(c1)OCO2)Nc1nc(-c2ccc(F)cc2F)cs1 | nt | nt | nt | nt | nt | 22µM*
